Results published in PubChem BioAssay AID1159580 (chemical genetic matrix, 2015).
Among all 5,500 compounds or so, about 2,000 (36%) were called active. Another 18% or so got no clear call; they are omitted. Cut-off read from the data, not from the text of the source: active = normalized growth mostly below about 0.91 (no sharp cut-off); inconclusive = no clear call, values can overlap the other calls; inactive = mostly above about 0.92. The list shows a part of the results.

Assay: chemical genetic growth profiling, strain panel (AID 1159580);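 note: tested at 20 µM; growth read once vehicle control cultures reached saturation at 30 °C; 1 = growth at the plate median or of vehicle wells; lower values mean less growth of the strain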
Conditions: S. cerevisiae deletion strains, growth OD

Measured: normalized growth

FC(F)(F)c1cccc(N2CCNCC2)c1
inactive: locus YAL013W, strain DEP1, stronger effect = lower value 1 | locus YAL021C, strain ccr4, stronger effect = lower value 0.992 | locus YAL026C, strain drs2, stronger effect = lower value 1 | locus YAL030W, strain snc1, stronger effect = lower value 0.99 | locus YBL061C, strain skt5, stronger effect = lower value 0.992 | locus YBR009C, strain hhf1, stronger effect = lower value 0.978 | locus YBR021W, strain FUR4, stronger effect = lower value 0.991 | locus YBR023C, strain chs3, stronger effect = lower value 0.996 | locus YBR171W, strain sec66, stronger effect = lower value 1.01 | locus YBR229C, strain ROT2, stronger effect = lower value 1.01 | locus YBR231C, strain swc5, stronger effect = lower value 0.99 | locus YBR279W, strain paf1, stronger effect = lower value 1 | locus YCL011C, strain gbp2, stronger effect = lower value 0.999 | locus YCL016C, strain dcc1, stronger effect = lower value 0.991 | locus YCL029C, strain bik1, stronger effect = lower value 0.996 | locus YCL061C, strain MRC1, stronger effect = lower value 1 | locus YCL069W, strain vba3, stronger effect = lower value 1 | locus YCR088W, strain abp1, stronger effect = lower value 1.01 | locus YDL005C, strain med2, stronger effect = lower value 1 | locus YDL035C, strain GPR1, stronger effect = lower value 1 | locus YDL040C, strain nat1, stronger effect = lower value 0.988 | locus YDL074C, strain BRE1, stronger effect = lower value 0.994 | locus YDL101C, strain DUN1, stronger effect = lower value 1 | locus YDL134C, strain PPH21, stronger effect = lower value 1.01 | locus YDL185W, strain tfp1, stronger effect = lower value 0.994 | locus YDL192W, strain arf1, stronger effect = lower value 0.995 | locus YDR001C, strain nth1, stronger effect = lower value 1.01 | locus YDR069C, strain doa4, stronger effect = lower value 0.973 | locus YDR101C, strain arx1, stronger effect = lower value 0.994 | locus YDR137W, strain rgp1, stronger effect = lower value 1 | locus YDR159W, strain sac3, stronger effect = lower value 0.956 | locus YDR162C, strain NBP2, stronger effect = lower value 1.01 | locus YDR195W, strain ref2 0.928 | locus YDR297W, strain sur2, stronger effect = lower value 1 | locus YDR318W, strain mcm21, stronger effect = lower value 0.989 | locus YDR334W, strain swr1, stronger effect = lower value 1.01 | locus YDR335W, strain msn5, stronger effect = lower value 0.993 | locus YDR388W, stronger effect = lower value 0.977 | locus YDR392W, strain spt3, stronger effect = lower value 0.89 | locus YDR502C, strain sam2, stronger effect = lower value 0.98 | locus YEL003W, strain gim4, stronger effect = lower value 1.01 | locus YEL037C, strain rad23, stronger effect = lower value 1 | locus YEL061C, strain CIN8 (second series), stronger effect = lower value 1.01 | locus YEL061C, strain CIN8, stronger effect = lower value 1.01 | locus YER015W, strain faa2, stronger effect = lower value 0.994 | locus YER016W, strain bim1, stronger effect = lower value 0.995 | locus YER110C, stronger effect = lower value 0.976 | locus YER111C, strain swi4, stronger effect = lower value 0.999 | locus YER155C, strain BEM2 (second series), stronger effect = lower value 0.93 | locus YER155C, strain BEM2, stronger effect = lower value 1.01 | locus YER167W, strain BCK2, stronger effect = lower value 1 | locus YFR010W, strain ubp6, stronger effect = lower value 1.03 | locus YGL078C, strain dbp3, stronger effect = lower value 0.973 | locus YGL086W, strain mad1, stronger effect = lower value 0.983 | locus YGL167C, strain pmr1, stronger effect = lower value 0.981 | locus YGL173C, strain kem1, stronger effect = lower value 1.01 | locus YGL227W, strain vid30, stronger effect = lower value 1 | locus YGL240W, strain doc1, stronger effect = lower value 0.962 | locus YGL248W, strain PDE1, stronger effect = lower value 1.01 | locus YGL253W, strain hxk2, stronger effect = lower value 1.02 | locus YGR135W, strain pre9, stronger effect = lower value 0.953 | locus YGR229C, strain SMI1, stronger effect = lower value 0.987 | locus YGR252W, strain gcn5, stronger effect = lower value 0.932 | locus YHR013C, strain ard1, stronger effect = lower value 0.961 | locus YHR027C, strain rpn1, stronger effect = lower value 0.994 | locus YHR030C, strain SLT2, stronger effect = lower value 1.01 | locus YHR079C, strain IRE1 (second series), stronger effect = lower value 0.998 | locus YHR094C, strain hxt1, stronger effect = lower value 0.992 | locus YHR129C, strain ARP1, stronger effect = lower value 1.01 | locus YHR142W, strain chs7, stronger effect = lower value 1.02 | locus YHR200W, strain rpn10, stronger effect = lower value 0.987 | locus YIL066C, strain RNR3, stronger effect = lower value 1.02 | locus YIL073C, strain SPO22, stronger effect = lower value 1.08 | locus YIL125W, strain kgd1, stronger effect = lower value 0.974 | locus YIR030C, strain dcg1, stronger effect = lower value 1 | locus YJL092W, strain hpr5, stronger effect = lower value 1.01 | locus YJL095W, strain BCK1 (second series), stronger effect = lower value 0.995 | locus YJL095W, strain BCK1, stronger effect = lower value 1.02 | locus YJL115W, strain asf1, stronger effect = lower value 0.998 | locus YJL129C, strain trk1, stronger effect = lower value 1.03 | locus YJL134W, strain LCB3, stronger effect = lower value 1 | locus YJL154C, strain vps35, stronger effect = lower value 1 | locus YJL164C, strain tpk1, stronger effect = lower value 0.993 | locus YJL166W, strain qcr8, stronger effect = lower value 0.987 | locus YJL168C, strain set2, stronger effect = lower value 0.987 | locus YJL187C, strain SWE1 (second series), stronger effect = lower value 1.01
